This is a sample that favours compounds with a hit; in the whole collection about 1.2% have one here.
Platelet DG rel: inhibitors of platelet dense granule secretion, primary screen, cell-based, MLPCN, human platelets. human platelet-rich plasma, SFLLRN dense granule ATP release, luminescence. inhibition, %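 (compounds screened at 7.5 µM in platelet-rich plasma)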. actives 0.22% (n = 300,000). AID 1663, 2009;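 active = mean replicate score, as percent of positive control, at or above 50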
NTR1 agonist: agonists of human NTR1, primary screen, imaging, U2OS cells, beta-arrestin-GFP, high content; AID 493036, 2011; actives 0.17% (n = 330,000); NTR1-U2OS beta-arrestin-GFP spot imaging, agonist mode; activation, % at 20 µM; Neurotensin receptor type 1 (Homo sapiens), P30989;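 active = activation at or above 40% of the spot to cytoplasm intensity ratio, with at least 20 cells analyzed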
GRK2 aptamer HTS: compounds blocking aptamer binding on GRK2 – biochemical, human GRK2, bead flow cytometry, HTS, primary screen; inhibition of aptamer binding, % at 10 µM; FAM-aptamer displacement from GRK2; actives 0.59% (n = 330,000);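 active = inhibition of aptamer binding above 40%, roughly 3 SD of noise, on plates passing a quality check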;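 note: median bead fluorescence of bound FAM aptamer so fluorescent compounds give negative values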
beta cell repl: inducers of MIN6 beta-cell proliferation, primary screen, ATP luminescence, uHTS; proliferation, % at 10 µM; MIN6 cells proliferation, ATPlite luminescence, 48 h; cells starved in 0.2% serum; 100% = growth in 10% serum; actives 0.29% (n = 330,000);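 active = compounds whose signal lies at least 3.5 SD above the mean of all wells on their plate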
GRK2 CP1: GRK2 aptamer-displacing inhibitors, retest, confirmation, biochemical, cherry pick 1, bead flow cytometry. shares compounds with GRK2 aptamer HTS. bead-bound GRK2, FAM-aptamer displacement. aptamer displacement, % at 10 µM. actives 4% (n = 2,000). AID 504451, 2011;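 active = aptamer displacement above 40%, near three times the noise of non-fluorescent compounds, on plates passing quality checks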;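 note: negative values mostly reflect intrinsic compound fluorescence rather than true enhancement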
Aptamer quench: quenches fluorescent RNA aptamer, GRK2 hit artifact. AID 504521. 110 tested, under 10 active. fluorescence change (kMESF span), kMESF (test concentration not listed). shares compounds with GRK2 aptamer HTS. Fluorescent RNA aptamer beads, quenching, flow cytometry; active compounds read high;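 active = compounds whose bead fluorescence drops by more than 37 kMESF across the dose range, marking them as dye quenchers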
FAM quench CP1: quenches fluorescent RNA aptamer, GRK2 hit artifact | shares compounds with GRK2 aptamer HTS | Carboxyfluorescein RNA aptamer on beads, flow cytometry quenching; active compounds read low | fluorescence response (% of DMSO), % at 10 µM | 2,000 tested, under 10 active;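 active = compounds that quench the bead-bound fluorescent RNA probe, cutting fluorescence to under half of the solvent control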;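 note: counterscreen run without GRK2 so only probe quenching by compound is measured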
GRK2 confirm 2: GRK2 aptamer-displacing inhibitors, hit retest, confirmation, biochemical, cherry pick 2, bead flow cytometry; shares compounds with GRK2 aptamer HTS; bead-bound GRK2, FAM-aptamer displacement; inhibition of aptamer binding, % at 10 µM; 360 tested, under 10 active; AID 504782, 2011;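 active = inhibition of aptamer binding above 40%, about triple the noise seen with nonglowing compounds, on plates passing quality control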;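 note: negative values mostly come from compounds that fluoresce themselves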
FAM quench CP2: aptamer fluorescence quenching in GRK2 counter-screen | carboxyfluorescein RNA aptamer beads, flow cytometry quenching; active compounds read low | AID 588494 | fluorescence response vs DMSO, % at 10 µM | shares compounds with GRK2 aptamer HTS | 360 tested, under 10 active;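 active = response vs DMSO under 50%, meaning signal dropped by over half, treated as fluorescence quencher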;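 note: labelled aptamer on streptavidin beads without GRK2 as a quench counter-screen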
A number is an active result.

`Cc1ccc(-n2nc(C(=O)O)cc2-c2ccccc2Cl)cc1` gave Platelet DG rel inactive, NTR1 agonist inactive, GRK2 aptamer HTS inactive and beta cell repl inactive.
Screening COc1ccc(C)cc1NC(=O)c1ccc2c(c1)C(=O)N(Cc1ccncc1)C2=O returned NTR1 agonist inactive, GRK2 aptamer HTS 79.0, beta cell repl inactive, GRK2 CP1 inactive and FAM quench CP1 inactive.
For CC(C)CN(CC(C)C)C(=O)Nc1ccccc1F the results were Platelet DG rel inactive, NTR1 agonist inactive, GRK2 aptamer HTS inactive and beta cell repl inactive.
CCOCCCN(C(=O)CNC(=O)c1ccco1)C(C(=O)NC1CCCC1)c1ccccc1C (configuration not stated) was read as Platelet DG rel inactive, NTR1 agonist inactive, GRK2 aptamer HTS 56.0, beta cell repl inactive, GRK2 CP1 inactive and FAM quench CP1 inactive.
O=C(c1ccc(Cl)cc1[N+](=O)[O-])N1CCN(c2ccccn2)CC1 was read as Platelet DG rel inactive, NTR1 agonist inactive, GRK2 aptamer HTS 82, beta cell repl inactive, GRK2 CP1 inactive and FAM quench CP1 inactive.
`CC(C)Oc1cccc(C(=O)C2CCCN(Cc3cnc(N4CCOCC4)s3)C2)c1` (configuration not stated) gave Platelet DG rel inactive, NTR1 agonist inactive, GRK2 aptamer HTS 53.0, beta cell repl inactive, GRK2 CP1 inactive and FAM quench CP1 inactive.
Screening COc1ccc(C(=O)C2CCCN(Cc3cnc(N4CCOCC4)s3)C2)cc1F (configuration not stated) returned Platelet DG rel inactive, NTR1 agonist inactive, GRK2 aptamer HTS inactive, beta cell repl inactive, GRK2 CP1 inactive and FAM quench CP1 inactive.
`O=S(=O)(Nc1ccc(Cl)cn1)c1ccc(Cl)cc1` gave Platelet DG rel inactive, NTR1 agonist inactive, GRK2 aptamer HTS inactive and beta cell repl inactive.
For COc1cc(N)c(Cl)cc1C(=O)OCC(=O)NCC1CCCO1 (configuration not stated) the results were NTR1 agonist inactive, GRK2 aptamer HTS inactive and beta cell repl inactive.
`O=C(NCCOc1nc(N2CCOCC2)nc(N2CCOCC2)n1)Nc1ccccc1` gave Platelet DG rel inactive, NTR1 agonist inactive, GRK2 aptamer HTS 46.0, beta cell repl inactive, GRK2 CP1 inactive and FAM quench CP1 inactive.
Screening CCN(CC)C(=O)COc1ccc2oc(-c3ccco3)cc(=O)c2c1 returned Platelet DG rel inactive, NTR1 agonist inactive, GRK2 aptamer HTS 62.0, beta cell repl inactive, GRK2 CP1 inactive and FAM quench CP1 inactive.
Cc1ccccc1NC(=O)C(C)Sc1nnc(-c2ccncc2)n1CC1CCCO1 (configuration not stated) was read as Platelet DG rel inactive, NTR1 agonist inactive, GRK2 aptamer HTS inactive and beta cell repl inactive.
`COc1ccc(CN(C(=O)c2cccc(OC)c2)C2CCS(=O)(=O)C2)cc1` (configuration not stated) gave Platelet DG rel inactive, NTR1 agonist inactive, GRK2 aptamer HTS inactive and beta cell repl inactive.
For CCOC(=O)c1sc(NCc2ccco2)c(-c2nc3ccccc3s2)c1N the results were Platelet DG rel inactive, NTR1 agonist inactive, GRK2 aptamer HTS 68, beta cell repl inactive, GRK2 CP1 70, Aptamer quench inactive and FAM quench CP1 inactive.
